Measurements from PubChem BioAssay AID2066 (NMMLSC, 2009).
In all, about 320,000 compounds went through this assay and about 50 (0.02%) were called active. What follows is part of a selection rich in actives, with near analogues and random picks from the rest. Unmarked numbers belong to inactive results.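 The calls were made as follows: active = GFP response relative to DMSO above a set limit, near screen average plus 3 SD (cut at about 150% in these data); inconclusive = fewer than 70 cells counted for the yeast strain; inactive = the rest.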

assay: yeast AGP1-GFP level changes, GLN3 branch – cell-based, multiplex flow cytometry, S. cerevisiae, MLPCN library, primary screen (AID 2066); settings: 3 h, at 10 µM, hits give high values, GFP as percent of DMSO wells;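 also: median GFP channel fluorescence of the gated AGP1 strain per well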

Compound	GFP response vs DMSO
CC(C)Cc1nnc(NC(=O)CCNC(=O)c2ccccc2Cl)s1	105%
CC(=O)Nc1ccc(S(=O)(=O)NCC(=O)OCC(=O)c2ccc[nH]2)cc1	107%
Cc1cc(C(F)(F)F)nn1CC(=O)N1CCCC1	97.4%
Cc1ccc2cc(C)c(N3CCC(C)CC3)nc2c1	108%
COc1ccc(-c2nnc(NC(=O)CS(=O)(=O)c3ccc(Cl)cc3)o2)c(OC)c1	100%
Cc1ccc2[nH]c(=O)c(CN(C)S(=O)(=O)c3cccc4nonc34)cc2c1	118%
Cc1cccc(CSc2nc3c(c(=O)n2C)SCC3)c1	91.2%
CC(=O)c1c(C)[nH]c(C(=O)COc2ccc3c(C)cc(=O)oc3c2)c1C	110%
COc1ccc(S(=O)(=O)N(C)C[C@@H]2Oc3ccc(NS(=O)(=O)c4cn(C)cn4)cc3C(=O)N([C@@H](C)CO)C[C@@H]2C)cc1	91.3%
O=C(O)c1cccc(S(=O)(=O)N2CC=C(c3ccccc3)CC2)c1	101%
O=C(COC(=O)c1cc(S(=O)(=O)N2CCOCC2)ccc1F)NC1CC1	91.4%
O=C(Nc1c2c(nn1-c1cccc(Cl)c1)CS(=O)(=O)C2)c1cccs1	90.9%
COc1cccc(NC(=O)C(Sc2nc3ccccc3c(=O)n2CC(C)C)c2ccccc2)c1 (centres undefined)	98.7%
Cc1ccc(S(=O)(=O)Nc2ccc3c(c2)C(=O)N([C@H](C)CO)C[C@@H](C)[C@@H](CN(C)C(=O)Nc2cccc4ccccc24)O3)cc1	96.4%
CCOC(=O)C1C(=O)NCC1c1ccccc1 (centres undefined)	109%
Cn1c(N)c(C(=O)COC(=O)C23CC4CC(CC(C4)C2)C3)c(=O)n(C)c1=O	103%
Cn1nccc1C(=O)NC1CCCc2c1cnn2-c1ccc(F)cc1F (centres undefined)	95.7%
COC(c1ccccc1)(c1ccccc1)C(Oc1nc(C)cc(C)n1)C(=O)O (centres undefined)	98.3%
Cc1cccc(OCC(=O)OCC(=O)Nc2ccc(Cl)cn2)c1	106%
COc1cccc(C(=O)Nc2cc3c(cc2Br)OCCCO3)c1	92%
O=C(Nc1cccc(S(=O)(=O)N2CCCC2)c1)c1cncc(Br)c1	106%
CCn1cc(C(=O)N2CC(C)CC(C)C2)c(=O)c2cc(S(=O)(=O)N3CCCC3)ccc21 (centres undefined)	93.8%
COc1cc(C(=O)OCC(=O)N(CC(C)C)C2CCS(=O)(=O)C2)ccc1OCC(C)C (centres undefined)	103%
Cn1nnnc1SCC(=O)Nc1cccc(S(=O)(=O)N2CCCCC2)c1	77.3%
Cc1ccc(NC(=O)Cn2cnc3c(OCc4ccccc4)ncnc32)cc1C	91%
Cc1cc(C)c(OCCN2CC(C)OC(C)C2)c(Br)c1 (centres undefined)	103%
CCOc1ccc(C2NC(=S)NC3=C2CCc2ccccc23)cc1 (centres undefined)	103%

Compound	GFP response vs DMSO
Cc1cc(C)nc(N2C(=O)CC(Cc3ccccc3)C2=O)n1 (centres undefined)	112%
CCN1/C(=C\c2ccc3ccccc3[n+]2CC)Sc2cc(C)ccc21	189% [may fluoresce green] (active)
CC1(C)NC(=O)N(CC(=O)N2CCN(S(=O)(=O)c3ccccc3F)CC2)C1=O	95.5%
Cc1ccc(C)c(NC(=O)CCC(=O)N/N=C2/CC(=O)CC(C)(C)C2)c1	96.2%
CC(c1ccccn1)N(C)C(=O)c1ccc2nc(Cc3cccc(Cl)c3)oc2c1 (centres undefined)	103%
CC(C)c1ccc(NC(=O)CCN2C(=O)c3ccc([N+](=O)[O-])cc3C2=O)cc1	111%
Cc1cccc(Nc2nc3c(S(=O)(=O)c4ccccc4)nnn3c3ccccc23)c1C	224% [may fluoresce green] (active)
CS(=O)(=O)Nc1ccccc1C(=O)OCC(=O)NC1CC1	106%
COc1cc(C)ccc1OCC(=O)OCC(=O)c1ccc[nH]1	100%
CCN(CC)CCNS(=O)(=O)c1ccc(/C=C/C(=O)O)cc1	98.4%
O=C(c1cccc(F)c1)N1CCN(c2ccc([N+](=O)[O-])c3cccnc23)CC1	90.5%
N#C/C=C/N1CCN(Cc2ccc3c(c2)OCO3)CC1	93%
O=C(CSc1cccc[n+]1[O-])NCCCc1ccccc1	101%
Cc1ccc(S(=O)(=O)NC2CCCCCC2)cc1	103%
Cc1ccc2c(=O)cc(C(=O)NCCc3ccc(S(N)(=O)=O)cc3)oc2c1C	93.5%
Cc1nn2cc(-c3ccc(Cl)cc3)cnc2c1Br	102%
O=C1c2ccccc2C(=O)N1CC1c2ccccc2CCN1S(=O)(=O)c1ccccc1 (centres undefined)	96.4%
CC(C)(C)c1ccc(C(=O)N2CCN(CCNC(=O)C(=O)Nc3ccc(F)cc3)CC2)cc1	100%
CCOc1ccc(S(=O)(=O)N2CCC(C(=O)NCC(=O)Nc3cccc(Cl)c3C)CC2)cc1	93.8%
CC(C)COc1ccc(C(=O)NNC(=O)CCC(=O)c2cccs2)cc1	107%
COc1ccccc1NC(=O)C1=C(C)Nc2nc3ccccc3n2C1c1cccs1 (centres undefined)	97.6%
CC1CN(C(=O)c2cc(COc3c(F)cccc3F)on2)CCN1C (centres undefined)	102%
COc1cc(NC(=O)CCNC(=O)Cn2ccc3ccccc3c2=O)cc(OC)c1OC	104%
CCCCN(C(=O)c1ccc2ccccc2c1)c1c(N)n(CCCC)c(=O)[nH]c1=O	92.5%
O=C(O)C(F)(F)C(NCc1ccccc1)c1ccccc1 (centres undefined)	102%
O=c1cc(Cl)c2ccccc2n1-c1ccccc1	103%
CCOc1ncccc1C(=O)OCC(=O)Nc1cccc(S(=O)(=O)N2CCCCCC2)c1	100%
